Data as given in the supplement of paper PMC6555819.

Columns and labels:
Assay in all cases: PBM binding z-score (relative to random genomic background probes); higher = stronger binding; sequences stand for … in GC…GCGATTGACAGCGTAGAATGAAGG
[1] = test system: PPARg:RXRa DBDmut IVT, anti-RXR (DBD mutation: RXRa K156A/R161A, NR concentration 270 nM, RXRa partner concentration 90 nM)
Method in brief: (§1)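 On custom Agilent 4×180K arrays, double-stranded probes with 34-nt variable regions carried direct-repeat seeds, single-nucleotide variants, half-site ablations or random human genomic background. Ligand-free nuclear receptor dimers were applied for 1 h, and binding was read with antibodies against each partner (one per run). Binding z-scores come from regression-normalized fluorescence, with the random background probes as reference.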

[2] = test system: PPARg:RXRa IVT, anti-PPARg (NR concentration 270 nM, RXRa partner concentration 90 nM)
Method in brief: as §1

[3] = test system: PPARg DBDmut:RXRa IVT, anti-PPARg (DBD mutation: PPARg1 K132A/R137A, NR concentration 270 nM, RXRa partner concentration 90 nM)
Method in brief: as §1

[4] = test system: PPARg DBDmut IVT, anti-PPARg (DBD mutation: PPARg1 K132A/R137A, NR concentration 270 nM)
Method in brief: as §1

[5] = test system: PPARg homodimer (NR concentration 180 nM)
Method in brief: as §1

[6] = test system: PXR:RXRa (NR concentration 270 nM, RXRa partner concentration 90 nM)
Method in brief: as §1

[7] = test system: PXR homodimer (NR concentration 270 nM)
Method in brief: as §1

[8] = test system: RARa:RXR (NR concentration 270 nM, RXRa partner concentration 90 nM)
Method in brief: as §1

[9] = test system: RARa homodimer (NR concentration 270 nM)
Method in brief: as §1

[10] = test system: RARb:RXRa (NR concentration 270 nM, RXRa partner concentration 90 nM)
Method in brief: as §1

[11] = test system: RARb homodimer (NR concentration 270 nM)
Method in brief: as §1

[12] = test system: RARg:RXRa (NR concentration 270 nM, RXRa partner concentration 90 nM)
Method in brief: as §1

[13] = test system: RARg homodimer (NR concentration 270 nM)
Method in brief: as §1

[14] = test system: RXRa DBDmut IVT, anti-RXR (DBD mutation: RXRa K156A/R161A, NR concentration 90 nM)
Method in brief: as §1

[15] = test system: RXRa homodimer (NR concentration 180 nM)
Method in brief: as §1

[16] = test system: THRa:RXRa (NR concentration 90 nM, RXRa partner concentration 90 nM)
Method in brief: as §1

[17] = test system: THRa homodimer (NR concentration 90 nM)
Method in brief: as §1

[18] = test system: VDR homodimer (NR concentration 270 nM)
Method in brief: as §1

Sequence | PBM binding z-score [1] | PBM binding z-score [2] | PBM binding z-score [3] | PBM binding z-score [4] | PBM binding z-score [5] | PBM binding z-score [6] | PBM binding z-score [7] | PBM binding z-score [8] | PBM binding z-score [9] | PBM binding z-score [10] | PBM binding z-score [11] | PBM binding z-score [12] | PBM binding z-score [13] | PBM binding z-score [14] | PBM binding z-score [15] | PBM binding z-score [16] | PBM binding z-score [17] | PBM binding z-score [18]
TAGCCTAGATCATGGGCCAGTATACCACGCGAAC | 0.188 | 0.69 | -0.074 | -0.614 | -1.13 | -0.835 | -0.709 | -0.943 | -0.47 | -0.479 | -0.389 | -0.301 | -0.388 | -0.748 | -0.39 | -0.674 | -0.848 | -0.532
ACTCGGCGGACAAAGGTCAGAGCTACGCCAGTGA | 0.148 | 2.33 | -0.012 | -0.434 | 1.79 | 3.41 | 0.0332 | 4.18 | 0.924 | 4.22 | 4.19 | 5.15 | 4.72 | 0.437 | 4.46 | 2.39 | 0.00347 | 0.793
CCGACTGGGGCAAAGGTTAACATACTCAGTACGA | 4.64 | 6.54 | 0.226 | -0.237 | 1.61 | 3.12 | -0.0875 | 4.64 | 0.346 | 2.77 | 2.4 | 4.1 | 2.03 | 0.365 | 3.89 | 2.19 | -0.145 | 0.335
TCTGCTAGGTCAGTTGGTCTGCTAACGAGCTGCC | 2.62 | 2.53 | 0.337 | -0.177 | -0.432 | -0.155 | -1.02 | 0.136 | -1.16 | 3.25 | 2.11 | 1.92 | 3.27 | 0.135 | 0.318 | 1.08 | -0.124 | -0.575
ATTCAAAGTTCATCTAGGTAACGTAAGATATGCT | 0.894 | 2.97 | 2.38 | 1.91 | 2.88 | 4.96 | 7.34 | 3.44 | 1.89 | 4.93 | 3.89 | 5.29 | 5.82 | 4.6 | 4.46 | 3.13 | 0.475 | 4.9
CCTTACGGGTCACTCACAGGTTATAGCATTTGGA | 3.1 | 3.43 | 0.37 | 0.401 | 3.21 | 3.56 | 0.559 | 4.46 | 1.29 | 3.77 | 3.65 | 5.9 | 4.5 | 2.04 | 4.75 | 3.07 | 0.529 | 1.28
TAGCCTAGGTCAGATTGGGCCAGTATACGCTATA | 0.821 | 1.47 | -0.745 | -0.0991 | 0.692 | 0.48 | -0.72 | 0.891 | -0.737 | 3.16 | 2.06 | 2.79 | 3.72 | -0.225 | 1.25 | 3.56 | -0.0542 | -0.257
ATCTCTAGGTAAAACTTCAGTGAATCCCGAGGAT | 1.85 | 1.8 | 1.22 | 0.94 | -0.0625 | -0.0735 | 0.231 | -0.12 | 0.676 | 0.128 | -0.785 | 0.396 | 0.43 | -0.375 | 0.101 | 0.283 | -0.319 | -0.455
GCTCGGAGGACAAGGTTAGAGCTTTGTCCGTAGA | -0.578 | -0.435 | -1.46 | -0.888 | -0.772 | -0.186 | -0.847 | -0.266 | -1.1 | 1.45 | 0.733 | 0.376 | 1.01 | -0.384 | 0.102 | 1.28 | -0.0516 | -0.796
AATACAGGGTCAGTAGGCCAGAGTAGGTACGAAT | 3.22 | 4.8 | 1.82 | 0.929 | 1.97 | 1.86 | 0.246 | 2.94 | 1.18 | 3.92 | 3.07 | 4.31 | 4.31 | 1.86 | 3.73 | 2.38 | 0.554 | 1.72
ACAACGAGGGCAATGAGTTGATAGCACGGGTGGC | 2.73 | 2.02 | 0.439 | 0.354 | 0.382 | 1.76 | 4.64 | 0.401 | -0.285 | 2.15 | 1.02 | 1.31 | 1.71 | 2.02 | 0.837 | 0.856 | -0.343 | 2.98
AGTCAAAGTTCACTAGGTAACTTAAGATTCAGCT | 2.47 | 4.8 | 2.06 | 1.17 | 1.24 | 4.02 | 2.95 | 3.07 | 1.01 | 4.73 | 3.53 | 4.86 | 5.58 | 4.13 | 3.94 | 2.03 | 0.269 | 3.85
ATCTCTAGGTAAAGATAGCTCAGTGAATGCAAAT | 1.84 | 1.53 | 1.58 | 0.349 | 0.00125 | -0.537 | -0.0577 | -0.292 | 0.787 | -0.195 | -0.409 | 0.141 | 0.459 | -0.409 | -0.19 | -0.00233 | -0.226 | -0.379
TCGACTAGGTTAGTCGGGGCATTCAGCCAACATA | 2.49 | 2.12 | -0.552 | -0.496 | -0.609 | 0.117 | -0.422 | 0.0483 | -1.11 | 0.662 | 0.379 | -0.0311 | -0.0411 | 0.284 | -0.049 | 1.1 | -0.279 | 0.492
ACTAGCAGGCCAAGTTTGTGTCACTCAAACAAAG | 0.66 | 0.636 | -0.284 | -0.278 | -0.972 | -0.323 | -0.685 | -0.217 | -0.826 | 0.471 | 0.267 | 0.00878 | 0.0859 | -0.193 | -0.545 | -0.0341 | -0.316 | 0.051
CGTCCAAGGTCAAGGTCAGTAAAAGAGACTCGAA | 3.53 | 4.49 | 0.553 | 0.71 | 4.59 | 4.72 | 1.84 | 5 | 3.01 | 5.53 | 4.79 | 6.66 | 7.87 | 3.57 | 6.53 | 4 | 3.52 | 3.34
